# In PubChem BioAssay (EPA / NIEHS):
# Inconclusive results are not listed. Calls of active or inactive are those of the source. The calls were made as follows: active = hit-call score of the fitted dose curve at least 0.9, where 1 is the maximum; inconclusive = response in the unintended direction; inactive = score below 0.9.
# Legend:
# [1] = biological target: mouse Cholecystokinin, CCK1 Receptor (CCKA), Cckar (gene 12425) (UniProt O08786); assay: NVS_GPCR_mCCKAPeripheral: NovaScreen (NVS) G Protein-Coupled Receptor Assay for mouse Cholecystokinin, CCK1 Receptor (CCKA) (AID 2283285)
# In short: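 Radioligand competitive displacement on mouse pancreatic membranes, 2 h incubation; filter-based scintillation counting, loss of signal versus DMSO. Single-concentration screen at 25 uM in duplicate, actives retested in concentration-response up to 50 uM.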
# [2] = biological target: Muscarinic acetylcholine receptor M2 (Homo sapiens) (UniProt P08172); assay: NVS_GPCR_hM2: NovaScreen (NVS) G Protein-Coupled Receptor Assay for human Muscarinic, M2 Receptor (AID 2283273)
# In short: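 Radioligand displacement on human M2 receptor membranes from CHO cells, 1 h incubation, filtration with scintillation counting. Primary screen in duplicate at 25 uM; actives retested in concentration series; loss of signal fitted versus DMSO.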
# [3] = biological target: human Muscarinic, M4 Receptor, CHRM4 (gene 1132) (UniProt P08173); assay: NVS_GPCR_hM4: NovaScreen (NVS) G Protein-Coupled Receptor Assay for human Muscarinic, M4 Receptor (AID 2283274)
# In short: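 Cell-free radioligand displacement using CHO-derived human M4 receptor protein, 1 h after dosing; bound radioactivity by filtration and scintillation counting. Primary screen single 25 uM duplicate, actives followed in concentration series.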
# [4] = biological target: rat Serotonin, 5-Hydroxytryptamine Receptor (5HT), Non-Selective Binding, Htr1a (gene 24473) (UniProt P19327); assay: NVS_GPCR_r5HT_NonSelective: NovaScreen (NVS) G Protein-Coupled Receptor Assay for rat Serotonin, 5-Hydroxytryptamine Receptor (5HT), Non-Selective Binding (AID 2283295)
# In short: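 Radioligand displacement on rat cortical membranes, 1 h incubation, filter-based scintillation counting. Primary duplicates at 25 uM, actives retested in concentration series; loss of signal fitted against DMSO as baseline.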
# [5] = biological target: human Neuropeptide Receptor Y1 (NPY1), NPY1R (gene 4886) (UniProt P25929); assay: NVS_GPCR_hNPY1: NovaScreen (NVS) G Protein-Coupled Receptor Assay for human Neuropeptide Receptor Y1 (NPY1) (AID 2283276)
# In short: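 Cell-free radioligand binding using receptor extracted from SK-N-MC cells, 1 h incubation, filter-based scintillation counting. Primary screen single concentration 25 uM in duplicate; actives followed in concentration series. Loss of bound signal scored versus DMSO.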
# [6] = biological target: human Neurokinin, NK2 Receptor, TACR2 (gene 6865) (UniProt P21452); assay: NVS_GPCR_hNK2: NovaScreen (NVS) G Protein-Coupled Receptor Assay for human Neurokinin, NK2 Receptor (AID 2283278);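 also: actives reduce bound radioligand signal relative to DMSO baseline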
# In short: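 Test chemicals displace a radioligand from receptor prepared from CHO cells in a cell-free format, read after 4 hours by scintillation counting on filters. Screening starts at 25 uM in duplicate, and active chemicals then go to concentration series.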
# [7] = biological target: human Opioid Receptor Mu (Opiate Mu), OPRM1 (gene 4988) (UniProt P35372); assay: NVS_GPCR_hOpiate_mu: NovaScreen (NVS) G Protein-Coupled Receptor Assay for human Opioid Receptor Mu (Opiate Mu) (AID 2283290);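 also: hits lower bound tracer signal versus DMSO meaning displacement of the ligand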
# In short: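 Here, radioligand binding to CHO-extracted receptor was measured after 2.5 h using filter-based scintillation detection. Initial single-concentration screening used 25 uM in duplicate with plate controls; confirmed actives went to concentration-response testing.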
# [8] = test system: rabbit Platelet Activating Factor Receptor (PAF), gene 100354046; assay: NVS_GPCR_rabPAF: NovaScreen (NVS) G Protein-Coupled Receptor Assay for rabbit Platelet Activating Factor Receptor (PAF) (AID 2283287)
# In short: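 Rabbit platelet membrane preparation; radioligand displacement read by filter-based scintillation counting 1 h after dosing, loss of signal versus DMSO. Primary screen in duplicate at 25 uM, actives followed up in concentration series.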
# [9] = test system: guinea pig Atrionatriuretic Peptide Receptor A (ANPA), gene 100135578; assay: NVS_GPCR_gANPA: NovaScreen (NVS) G Protein-Coupled Receptor Assay for guinea pig Atrionatriuretic Peptide Receptor A (ANPA) (AID 2283291)
# In short: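 Radioligand binding to guinea pig cerebellar membranes was measured after 1 h by filter-based scintillation counting. Chemicals were tested in duplicate at 25 uM, with hits run in concentration-response to a maximum of 50 uM. Binding loss was fitted against DMSO.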
# [10] = biological target: human Thromboxane A2 Receptor (TXA2), TBXA2R (gene 6915) (UniProt P21731); assay: NVS_GPCR_hTXA2: NovaScreen (NVS) G Protein-Coupled Receptor Assay for human Thromboxane A2 Receptor (TXA2) (AID 2283282);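 also: actives reduce bound radioligand signal relative to DMSO baseline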
# In short: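 Filter scintillation counting of bound radioligand, human platelet protein, 1 h exposure. Single-concentration duplicates (25 uM) first, concentration-response follow-up for actives. Binding loss scored against DMSO baseline.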
# [11] = biological target: Neuropeptide Y receptor type 2 (Homo sapiens) (UniProt P49146); assay: NVS_GPCR_hNPY2: NovaScreen (NVS) G Protein-Coupled Receptor Assay for human Neuropeptide Receptor Y2 (NPY2) (AID 2283277)
# In short: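 Radioligand binding on membranes extracted from SK-N-MC cells, cell-free, read 1 h after dosing by filter-based scintillation counting. Loss of signal vs DMSO. Primary screen in duplicate at 25 uM; actives followed up in concentration-response up to 50 uM.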
# [12] = biological target: rat Adrenergic Receptor, Beta (Adrb), Non-selective Binding, Adrb1 (gene 24925) (UniProt P18090); assay: NVS_GPCR_rAdrb_NonSelective: NovaScreen (NVS) G Protein-Coupled Receptor Assay for rat Adrenergic Receptor, Beta (Adrb), Non-selective Binding (AID 2283298)
# In short: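 Non-selective beta-adrenergic radioligand binding in rat cortical membranes, 1 h incubation, filter-based scintillation read-out. Primary screen 25 uM in duplicate; hits retested in concentration-response up to 50 uM, DMSO baseline.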
# [13] = biological target: rat Adrenergic, Alpha 1, Non-selective Receptor (Adra1), Adra1a (gene 29412) (UniProt P43140); assay: NVS_GPCR_rAdra1_NonSelective: NovaScreen (NVS) G Protein-Coupled Receptor Assay for rat Adrenergic, Alpha 1, Non-selective Receptor (Adra1) (AID 2283289)
# In short: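 Rat forebrain membranes; radioligand displacement read by filter-based scintillation counting 1 h after dosing. Primary screen in duplicate at 25 uM; hits (e.g. ≥30% inhibition) rerun as concentration–response to 50 uM max. Fitted versus DMSO.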
# [14] = biological target: human Vasopressin 1A Receptor (V1A), AVPR1A (gene 552) (UniProt P37288); assay: NVS_GPCR_hV1A: NovaScreen (NVS) G Protein-Coupled Receptor Assay for human Vasopressin 1A Receptor (V1A) (AID 2283284)
# In short: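 Cell-free radioligand displacement on human platelet preparations, 1.5 h incubation, filter-based scintillation counting. Chemicals first tested in duplicate at 25 uM; actives then run in concentration-response up to 50 uM, loss of signal fitted against DMSO.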
# [15] = biological target: human Neurotensin Receptor (NTS), NTSR1 (gene 4923) (UniProt P30989); assay: NVS_GPCR_hNTS: NovaScreen (NVS) G Protein-Coupled Receptor Assay for human Neurotensin Receptor (NTS) (AID 2283279)
# In short: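 Radioligand displacement on human NTSR1 protein from CHO cells, cell-free, 1 h, filter-based scintillation counting. Primary screen at 25 uM in duplicate; hits rerun in concentration-response up to 50 uM.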
# [16] = biological target: rat Adrenergic, Alpha 1A Receptor (Adra1A), Adra1a (gene 29412) (UniProt P43140); assay: NVS_GPCR_rAdra1A: NovaScreen (NVS) G Protein-Coupled Receptor Assay for rat Adrenergic, Alpha 1A Receptor (Adra1A) (AID 2283296)
# In short: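 Rat cortical membranes pretreated with chlorethyl clonidine; competitive radioligand displacement, 1 h. Filter-based scintillation counting. Primary screen in duplicate at 25 uM, actives followed in concentration series.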
# Sequence of mouse Cholecystokinin, CCK1 Receptor (CCKA), Cckar (gene 12425) (O08786 whole entry, looked up): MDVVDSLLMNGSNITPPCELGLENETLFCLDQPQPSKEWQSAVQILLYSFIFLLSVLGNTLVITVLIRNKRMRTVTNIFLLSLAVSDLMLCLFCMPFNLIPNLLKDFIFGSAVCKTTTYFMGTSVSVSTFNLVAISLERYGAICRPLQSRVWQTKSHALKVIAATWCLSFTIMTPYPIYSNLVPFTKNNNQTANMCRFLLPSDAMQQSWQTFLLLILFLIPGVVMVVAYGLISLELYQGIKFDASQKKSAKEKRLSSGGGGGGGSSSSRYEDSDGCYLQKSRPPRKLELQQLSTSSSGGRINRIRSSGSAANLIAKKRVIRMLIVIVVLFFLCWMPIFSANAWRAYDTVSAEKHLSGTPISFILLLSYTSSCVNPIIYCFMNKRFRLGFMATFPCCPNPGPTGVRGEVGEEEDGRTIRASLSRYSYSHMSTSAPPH
# Sequence of Muscarinic acetylcholine receptor M2 (Homo sapiens) (P08172 whole entry, looked up): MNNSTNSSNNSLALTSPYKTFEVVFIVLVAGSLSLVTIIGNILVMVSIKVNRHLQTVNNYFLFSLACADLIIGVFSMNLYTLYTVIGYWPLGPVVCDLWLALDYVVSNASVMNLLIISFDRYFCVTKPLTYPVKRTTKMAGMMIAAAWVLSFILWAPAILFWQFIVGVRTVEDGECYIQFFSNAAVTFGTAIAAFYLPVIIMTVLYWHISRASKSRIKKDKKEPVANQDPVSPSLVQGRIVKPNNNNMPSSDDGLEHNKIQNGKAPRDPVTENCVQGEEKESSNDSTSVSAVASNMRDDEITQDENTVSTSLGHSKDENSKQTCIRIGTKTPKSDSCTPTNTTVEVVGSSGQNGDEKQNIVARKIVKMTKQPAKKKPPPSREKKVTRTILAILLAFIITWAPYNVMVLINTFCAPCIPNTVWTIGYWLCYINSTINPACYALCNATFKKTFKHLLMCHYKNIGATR
# Sequence of human Opioid Receptor Mu (Opiate Mu), OPRM1 (gene 4988) (P35372 whole entry, looked up): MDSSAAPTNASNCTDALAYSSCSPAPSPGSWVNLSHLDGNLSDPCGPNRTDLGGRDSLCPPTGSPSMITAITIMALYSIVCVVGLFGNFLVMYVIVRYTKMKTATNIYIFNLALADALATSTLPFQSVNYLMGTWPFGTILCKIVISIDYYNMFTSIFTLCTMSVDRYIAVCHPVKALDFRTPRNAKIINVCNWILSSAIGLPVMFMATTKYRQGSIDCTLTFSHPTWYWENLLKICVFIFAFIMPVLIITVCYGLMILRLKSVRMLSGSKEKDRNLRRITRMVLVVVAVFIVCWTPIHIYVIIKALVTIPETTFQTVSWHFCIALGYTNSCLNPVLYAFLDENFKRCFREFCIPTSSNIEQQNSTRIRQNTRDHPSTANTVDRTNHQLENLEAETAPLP
# Sequence of human Muscarinic, M4 Receptor, CHRM4 (gene 1132) (P08173 whole entry, looked up): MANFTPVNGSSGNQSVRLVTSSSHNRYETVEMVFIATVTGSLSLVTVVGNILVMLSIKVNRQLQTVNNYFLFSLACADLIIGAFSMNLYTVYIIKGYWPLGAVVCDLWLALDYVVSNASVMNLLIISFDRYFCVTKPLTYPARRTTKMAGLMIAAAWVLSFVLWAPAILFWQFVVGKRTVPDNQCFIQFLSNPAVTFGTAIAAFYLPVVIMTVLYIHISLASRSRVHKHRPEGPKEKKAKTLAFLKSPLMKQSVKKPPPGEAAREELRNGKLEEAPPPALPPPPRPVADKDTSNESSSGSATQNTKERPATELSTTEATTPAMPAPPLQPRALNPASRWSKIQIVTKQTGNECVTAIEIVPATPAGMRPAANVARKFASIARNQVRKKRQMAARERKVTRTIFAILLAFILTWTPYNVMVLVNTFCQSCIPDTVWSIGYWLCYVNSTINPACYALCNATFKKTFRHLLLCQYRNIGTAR
# Sequence of human Neurokinin, NK2 Receptor, TACR2 (gene 6865) (P21452 whole entry, looked up): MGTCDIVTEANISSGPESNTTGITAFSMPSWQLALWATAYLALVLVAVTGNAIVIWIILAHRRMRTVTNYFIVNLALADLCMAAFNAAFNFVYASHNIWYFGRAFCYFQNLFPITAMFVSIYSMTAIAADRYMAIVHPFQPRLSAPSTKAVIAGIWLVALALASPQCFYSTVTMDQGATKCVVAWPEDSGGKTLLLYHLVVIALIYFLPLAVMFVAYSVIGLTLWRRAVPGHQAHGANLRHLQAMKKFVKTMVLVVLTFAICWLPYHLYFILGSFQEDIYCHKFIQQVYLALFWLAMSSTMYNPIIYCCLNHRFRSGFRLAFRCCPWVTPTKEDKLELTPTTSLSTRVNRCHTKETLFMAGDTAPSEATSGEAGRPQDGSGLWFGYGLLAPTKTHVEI
# Sequence of human Neuropeptide Receptor Y1 (NPY1), NPY1R (gene 4886) (P25929 whole entry, looked up): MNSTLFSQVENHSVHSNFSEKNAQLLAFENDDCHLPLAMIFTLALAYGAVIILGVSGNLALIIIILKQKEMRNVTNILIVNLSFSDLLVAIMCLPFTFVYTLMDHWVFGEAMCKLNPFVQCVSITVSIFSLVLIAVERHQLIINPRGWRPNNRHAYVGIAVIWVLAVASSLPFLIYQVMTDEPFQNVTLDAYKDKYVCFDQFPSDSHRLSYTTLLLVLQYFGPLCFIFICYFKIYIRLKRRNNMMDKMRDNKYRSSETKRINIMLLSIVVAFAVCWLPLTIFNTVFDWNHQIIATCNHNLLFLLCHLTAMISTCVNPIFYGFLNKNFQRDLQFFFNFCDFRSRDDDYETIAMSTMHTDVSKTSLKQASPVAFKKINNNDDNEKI
# Sequence of human Vasopressin 1A Receptor (V1A), AVPR1A (gene 552) (P37288 whole entry, looked up): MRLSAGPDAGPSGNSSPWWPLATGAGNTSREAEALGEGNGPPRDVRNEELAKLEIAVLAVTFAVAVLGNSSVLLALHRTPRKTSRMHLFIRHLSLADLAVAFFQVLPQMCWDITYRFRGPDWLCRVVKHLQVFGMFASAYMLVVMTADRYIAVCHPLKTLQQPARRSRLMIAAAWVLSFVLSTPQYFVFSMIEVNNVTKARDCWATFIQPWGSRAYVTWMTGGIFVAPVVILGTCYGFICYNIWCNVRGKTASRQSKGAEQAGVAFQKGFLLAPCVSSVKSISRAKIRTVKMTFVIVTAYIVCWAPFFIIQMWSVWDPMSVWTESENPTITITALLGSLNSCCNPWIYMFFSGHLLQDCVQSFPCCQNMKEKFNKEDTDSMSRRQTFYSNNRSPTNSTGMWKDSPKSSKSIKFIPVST
# Sequence of human Thromboxane A2 Receptor (TXA2), TBXA2R (gene 6915) (P21731 whole entry, looked up): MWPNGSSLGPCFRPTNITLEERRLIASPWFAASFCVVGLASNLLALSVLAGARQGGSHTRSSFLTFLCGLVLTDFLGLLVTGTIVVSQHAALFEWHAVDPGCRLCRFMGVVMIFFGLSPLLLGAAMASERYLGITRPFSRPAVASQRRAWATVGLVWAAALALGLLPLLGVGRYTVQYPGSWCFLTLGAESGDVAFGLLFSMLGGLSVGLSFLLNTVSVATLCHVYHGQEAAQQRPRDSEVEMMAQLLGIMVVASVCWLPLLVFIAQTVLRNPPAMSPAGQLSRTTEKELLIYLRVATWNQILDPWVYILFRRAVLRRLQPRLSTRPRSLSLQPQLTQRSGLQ
# Sequence of Neuropeptide Y receptor type 2 (Homo sapiens) (P49146 whole entry, looked up): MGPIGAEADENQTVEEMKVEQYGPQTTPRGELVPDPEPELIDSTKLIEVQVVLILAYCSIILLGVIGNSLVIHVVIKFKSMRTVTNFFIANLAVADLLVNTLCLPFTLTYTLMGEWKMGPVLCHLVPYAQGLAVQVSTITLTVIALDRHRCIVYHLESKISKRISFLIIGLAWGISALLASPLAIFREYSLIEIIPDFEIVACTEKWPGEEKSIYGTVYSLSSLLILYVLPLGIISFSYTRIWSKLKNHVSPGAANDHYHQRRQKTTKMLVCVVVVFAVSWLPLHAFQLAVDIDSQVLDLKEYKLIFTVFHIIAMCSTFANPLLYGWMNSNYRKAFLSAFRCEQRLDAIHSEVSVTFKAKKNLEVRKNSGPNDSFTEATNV
# Sequence of rat Adrenergic Receptor, Beta (Adrb), Non-selective Binding, Adrb1 (gene 24925) (P18090 whole entry, looked up): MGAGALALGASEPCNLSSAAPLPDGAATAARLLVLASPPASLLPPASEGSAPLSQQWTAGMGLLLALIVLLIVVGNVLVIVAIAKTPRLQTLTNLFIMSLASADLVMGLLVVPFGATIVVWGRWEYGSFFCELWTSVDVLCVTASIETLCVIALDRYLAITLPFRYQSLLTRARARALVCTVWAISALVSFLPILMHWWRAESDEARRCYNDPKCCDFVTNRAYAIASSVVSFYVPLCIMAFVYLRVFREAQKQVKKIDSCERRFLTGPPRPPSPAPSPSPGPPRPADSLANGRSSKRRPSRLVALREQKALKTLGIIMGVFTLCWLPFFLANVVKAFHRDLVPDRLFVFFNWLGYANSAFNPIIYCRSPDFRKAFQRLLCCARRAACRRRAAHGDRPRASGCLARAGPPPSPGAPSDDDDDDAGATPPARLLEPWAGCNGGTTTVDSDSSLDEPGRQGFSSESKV
# Sequence of human Neurotensin Receptor (NTS), NTSR1 (gene 4923) (P30989 whole entry, looked up): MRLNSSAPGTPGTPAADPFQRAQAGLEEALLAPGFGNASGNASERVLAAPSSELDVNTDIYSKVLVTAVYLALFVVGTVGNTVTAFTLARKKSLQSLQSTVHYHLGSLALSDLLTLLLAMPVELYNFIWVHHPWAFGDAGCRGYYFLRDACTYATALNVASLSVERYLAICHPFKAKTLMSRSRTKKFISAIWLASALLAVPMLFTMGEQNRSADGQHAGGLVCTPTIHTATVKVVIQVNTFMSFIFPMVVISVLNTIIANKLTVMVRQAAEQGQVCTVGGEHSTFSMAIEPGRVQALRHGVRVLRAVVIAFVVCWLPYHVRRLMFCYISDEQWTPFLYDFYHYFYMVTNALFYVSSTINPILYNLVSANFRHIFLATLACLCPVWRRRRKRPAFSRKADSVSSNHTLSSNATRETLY
compound,measurement,setting,value
CCOC(=O)C(C)OC(=O)c1cc(Oc2ccc(C(F)(F)F)cc2Cl)ccc1[N+](=O)[O-] (centres undefined),outcome,[1],inactive
Cc1cc(C)nc(Nc2ccccc2)n1,AC50,[2],4.96 µM (active)
same,AC50,[3],14.9 µM (active)
N#Cc1c[nH]cc1-c1cccc2c1OC(F)(F)O2,outcome,[4],inactive
CCCCC(C#N)(Cn1cncn1)c1ccc(Cl)cc1 (centres undefined),AC50,[2],14.6 µM (active)
same,AC50,[3],7.69 µM (active)
O=C1C2CC=CCC2C(=O)N1SC(Cl)(Cl)Cl (centres undefined),AC50,[5],9.25 µM (active)
same,AC50,[6],4.9 µM (active)
same,AC50,[7],9.7 µM (active)
O=c1n(Cl)c(=O)n(Cl)c(=O)n1Cl,outcome,[8],inactive
CC(C)=CC1C(C(=O)OCc2coc(Cc3ccccc3)c2)C1(C)C (centres undefined),AC50,[7],7.58 µM (active)
CNC(=O)N(C)c1nnc(C(C)(C)C)s1,outcome,[9],inactive
CC1(C)C(C(=O)OC(C#N)c2cccc(Oc3ccccc3)c2)C1(C)C (centres undefined),outcome,[6],inactive
same,outcome,[1],inactive
CCN(CC)C(=O)C(C)Oc1cccc2ccccc12 (centres undefined),outcome,[10],inactive
same,AC50,[7],14.8 µM (active)
COP(=S)(OC)SCn1nnc2ccccc2c1=O,AC50,[8],25 µM (active)
same,outcome,[7],inactive
CCCC(=NOCC)C1=C(O)CC(CC(C)SCC)CC1=O (centres undefined),outcome,[8],inactive
CCNP(=S)(OC)O/C(C)=C/C(=O)OC(C)C (centres undefined),outcome,[2],inactive
same,outcome,[11],inactive
same,outcome,[12],inactive
CCOc1nc(F)cc2nc(S(=O)(=O)Nc3c(Cl)cccc3Cl)nn12,outcome,[6],inactive
same,outcome,[13],inactive
CC1(C)C(C=C(Cl)Cl)C1C(=O)OC(C#N)c1cccc(Oc2ccccc2)c1 (centres undefined),outcome,[6],inactive
same,AC50,[1],17.1 µM (active)
CCCCC(O)(Cn1cncn1)c1ccc(Cl)cc1Cl (centres undefined),outcome,[2],inactive
same,outcome,[5],inactive
same,outcome,[1],inactive
same,AC50,[7],4.96 µM (active)
CC(C)(C)C(=O)C(Oc1ccc(Cl)cc1)n1cncn1 (centres undefined),AC50,[2],4.96 µM (active)
same,outcome,[3],inactive
CN/C(=N\[N+](=O)[O-])NCc1cnc(Cl)s1,outcome,[14],inactive
CCOP(=O)(OCC)Oc1nc(Cl)c(Cl)cc1Cl,outcome,[2],inactive
O=C(Nc1ccccc1-c1ccc(Cl)cc1)c1cccnc1Cl,outcome,[15],inactive
CCNC(=O)NC(=O)C(C#N)=NOC,outcome,[3],inactive
CNC(=O)Oc1cccc2ccccc12,outcome,[16],inactive
CS(=O)(=O)c1cc(C(F)(F)F)ccc1C(=O)c1cnoc1C1CC1,AC50,[8],19.1 µM (active)
same,outcome,[9],inactive
